Reference: PubChem BioAssay (EPA / NIEHS)
The source made the active and inactive calls. How the source made its calls: active means hit-call score of the fitted dose curve at least 0.9, where 1 is the maximum; inactive means score below 0.9.

Each compound was assayed on Cytochrome P450 7A1 (Homo sapiens) (UniProt P22680) (assay: LTEA_HepaRG_CYP7A1: Life Technologies and Expression Analysis (LTEA) Assay for Cytochrome P450 7A1 (CYP7A1) using HepaRG (AID 2283496)). Conditions: mRNA level, 48 h; actives raise or lower the signal.
Summary of the method: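 HepaRG cells plated 48 h, then switched to serum-free induction medium and exposed in duplicate for 48 h to 8-point half-log series from 100 uM in 0.5% DMSO. CYP7A1 mRNA by qRT-PCR (TaqMan), normalized to ACTB/GAPDH/POLR2A; bidirectional fit versus DMSO.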
For `CC(C)CC(C)O` (stereo not drawn), the outcome was “inactive”. `CCCCN1C(=O)[C@@H]([C@H](O)C2CCCCC2)NC(=O)C12CCN(Cc1ccc(Oc3ccc(C(=O)O)cc3)cc1)CC2` was tested, and the AC50 was 2.15 µM (active). `CC(C)c1nnc2ccc(-c3ocnc3-c3cc(F)ccc3F)cn12` was tested, and the AC50 was 25.2 µM (active). With `CNC(C)=O` the outcome was “inactive”. With `OCCNCCO` the AC50 was 50 µM (active). For `C=CN1CCCC1=O`, the outcome was “inactive”. `CCCCCCCCN(C)C` was tested, and the outcome was “inactive”. In the case of `c1ccc2ncccc2c1`, the outcome is reported as “inactive”. In the case of `CCCCCCOC(=O)CC(CC(=O)OCCCCCC)(OC(=O)CCC)C(=O)OCCCCCC`, the outcome is reported as “inactive”. `CCc1cccc(CC)c1N` was tested, and the outcome was “inactive”. `O=C1CN(N=Cc2ccc([N+](=O)[O-])o2)C(=O)N1` was tested, and the AC50 was 22.2 µM (active). `CCCC(CCC)C(=O)O` was tested, and the outcome was “inactive”. `Cc1ncc([C@@H](CCCCCCc2ccc3c(n2)NCCC3)CC(=O)O)cn1` was tested, and the outcome was “inactive”. `CCCCCCCCCCCCCCCCOS(=O)(=O)O` was tested, and the AC50 was 45.2 µM (active). In the case of `CCN(CC)C(=S)SSC(=S)N(CC)CC`, the outcome is reported as “inactive”.

Each compound was assayed on Glutathione S-Transferase (GSTA2), GSTA2 (gene 2939) (assay: LTEA_HepaRG_GSTA2: Life Technologies and Expression Analysis (LTEA) Assay for Glutathione S-Transferase (GSTA2) using HepaRG (AID 2283497)). Conditions: mRNA level, 48 h; actives raise or lower the signal.
Summary of the method: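 Differentiated human HepaRG cells were exposed in duplicate for 48 h in serum-free induction medium, 8 points from 100 uM top in half-log steps, 0.5% DMSO. GSTA2 mRNA was measured by TaqMan qRT-PCR, normalized to ACTB, GAPDH and POLR2A; bidirectional fit versus DMSO.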
In the case of `COc1cc2c(c(OC)c1OC)-c1ccc(OC)c(=O)cc1[C@@H](NC(C)=O)CC2`, the AC50 is reported as 0.107 µM (active). In the case of `CCn1nc(C)c2c1C(=O)NCC(c1ccc(O)cc1)=N2`, the outcome is reported as “inactive”. In the case of `CCCCCCCCCC`, the outcome is reported as “inactive”. With `O=C(O)c1ccc2c(c1)nc(C(=O)NC1CCN(C3CC3)CC1)n2Cc1cc(-c2ccc(Cl)s2)on1` the outcome was “inactive”. `Nc1ccn([C@@H]2O[C@H](CO)[C@@H](O)[C@@H]2O)c(=O)n1` was tested, and the outcome was “inactive”. With `NC(=O)NN=Cc1ccc([N+](=O)[O-])o1` the outcome was “inactive”. With `OC(Cn1cncn1)(Cn1cncn1)c1ccc(F)cc1F` the outcome was “inactive”. For `OCc1ccccc1`, the outcome was “inactive”. `NNC(=O)c1ccncc1` was tested, and the outcome was “inactive”. With `CCc1ccc(O)c(C(C)(C)C)c1` the outcome was “inactive”. `CCOC(N)=O` was tested, and the outcome was “inactive”. For `CC(C)CCCCCCOC(=O)C1CCCCC1C(=O)OCCCCCCC(C)C` (stereo not drawn), the outcome was “inactive”. In the case of `c1ccc(C(O[C@@H]2CCCN(CCc3ccc4c(c3)OCO4)C2)c2ccccc2)cc1`, the AC50 is reported as 79.1 µM (active). For `CC(C)C(=O)Nc1ccc([N+](=O)[O-])c(C(F)(F)F)c1`, the AC50 was 65.8 µM (active). With `NC(=O)N(O)[C@@H]1COc2cc(OCc3ccccc3)ccc21` the outcome was “inactive”. With `O=c1[nH]cnc2c1ncn2[C@H]1CC[C@@H](CO)O1` the outcome was “inactive”. For `NC(N)=O`, the outcome was “inactive”. `COCc1nnc(-c2ccc[n+]([O-])c2)n1-c1c(Cl)c(Cl)cc2[nH]c(=O)c(=O)[nH]c12` was tested, and the outcome was “inactive”. In the case of `OC[C@H]1O[C@@H]2O[C@H]3[C@H](O)[C@@H](O)[C@@H](O[C@H]4[C@H](O)[C@@H](O)[C@@H](O[C@H]5[C@H](O)[C@@H](O)[C@@H](O[C@H]6[C@H](O)[C@@H](O)[C@@H](O[C@H]7[C@H](O)[C@@H](O)[C@@H](O[C@H]1[C@H](O)[C@H]2O)O[C@@H]7CO)O[C@@H]6CO)O[C@@H]5CO)O[C@@H]4CO)O[C@@H]3CO`, the outcome is reported as “inactive”. For `CC(C)CC(C)O` (stereo not drawn), the outcome was “inactive”. In the case of `CCCCN1C(=O)[C@@H]([C@H](O)C2CCCCC2)NC(=O)C12CCN(Cc1ccc(Oc3ccc(C(=O)O)cc3)cc1)CC2`, the AC50 is reported as 2.39 µM (active). In the case of `CC(C)c1nnc2ccc(-c3ocnc3-c3cc(F)ccc3F)cn12`, the AC50 is reported as 80.5 µM (active). In the case of `CNC(C)=O`, the outcome is reported as “inactive”. In the case of `OCCNCCO`, the AC50 is reported as 63.4 µM (active). In the case of `C=CN1CCCC1=O`, the outcome is reported as “inactive”. For `CCCCCCCCN(C)C`, the outcome was “inactive”. With `c1ccc2ncccc2c1` the outcome was “inactive”. With `CCCCCCOC(=O)CC(CC(=O)OCCCCCC)(OC(=O)CCC)C(=O)OCCCCCC` the outcome was “inactive”. With `CCc1cccc(CC)c1N` the outcome was “inactive”. `O=C1CN(N=Cc2ccc([N+](=O)[O-])o2)C(=O)N1` was tested, and the AC50 was 81.8 µM (active). In the case of `CCCC(CCC)C(=O)O`, the outcome is reported as “inactive”. `Cc1ncc([C@@H](CCCCCCc2ccc3c(n2)NCCC3)CC(=O)O)cn1` was tested, and the outcome was “inactive”. `CCCCCCCCCCCCCCCCOS(=O)(=O)O` was tested, and the AC50 was 43.5 µM (active). In the case of `CCN(CC)C(=S)SSC(=S)N(CC)CC`, the outcome is reported as “inactive”.

What follows are compounds tested on Glutamate-cysteine ligase catalytic (GCLC), GCLC (gene 2729) (assay: LTEA_HepaRG_GCLC: Life Technologies and Expression Analysis (LTEA) Assay for Glutamate-cysteine ligase catalytic (GCLC) using HepaRG (AID 2283498)). Conditions: mRNA level, 48 h; actives raise or lower the signal.
Summary of the method: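 Differentiated HepaRG cells exposed 48 h in serum-free induction medium, eight-point half-log series topping at 100 uM in 0.5% DMSO, duplicates. GCLC mRNA by qRT-PCR normalized to ACTB, GAPDH and POLR2A, fitted bidirectionally versus DMSO.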
With `COc1cc2c(c(OC)c1OC)-c1ccc(OC)c(=O)cc1[C@@H](NC(C)=O)CC2` the AC50 was 0.0881 µM (active). In the case of `CCn1nc(C)c2c1C(=O)NCC(c1ccc(O)cc1)=N2`, the outcome is reported as “inactive”. `CCCCCCCCCC` was tested, and the outcome was “inactive”. In the case of `O=C(O)c1ccc2c(c1)nc(C(=O)NC1CCN(C3CC3)CC1)n2Cc1cc(-c2ccc(Cl)s2)on1`, the outcome is reported as “inactive”. `Nc1ccn([C@@H]2O[C@H](CO)[C@@H](O)[C@@H]2O)c(=O)n1` was tested, and the outcome was “inactive”. `NC(=O)NN=Cc1ccc([N+](=O)[O-])o1` was tested, and the outcome was “inactive”. With `OC(Cn1cncn1)(Cn1cncn1)c1ccc(F)cc1F` the outcome was “inactive”. With `OCc1ccccc1` the outcome was “inactive”. With `NNC(=O)c1ccncc1` the outcome was “inactive”. With `CCc1ccc(O)c(C(C)(C)C)c1` the outcome was “inactive”. In the case of `CCOC(N)=O`, the outcome is reported as “inactive”. `CC(C)CCCCCCOC(=O)C1CCCCC1C(=O)OCCCCCCC(C)C` (stereo not drawn) was tested, and the outcome was “inactive”. `c1ccc(C(O[C@@H]2CCCN(CCc3ccc4c(c3)OCO4)C2)c2ccccc2)cc1` was tested, and the outcome was “inactive”. In the case of `CC(C)C(=O)Nc1ccc([N+](=O)[O-])c(C(F)(F)F)c1`, the outcome is reported as “inactive”. For `NC(=O)N(O)[C@@H]1COc2cc(OCc3ccccc3)ccc21`, the outcome was “inactive”. For `O=c1[nH]cnc2c1ncn2[C@H]1CC[C@@H](CO)O1`, the outcome was “inactive”. `NC(N)=O` was tested, and the outcome was “inactive”. For `COCc1nnc(-c2ccc[n+]([O-])c2)n1-c1c(Cl)c(Cl)cc2[nH]c(=O)c(=O)[nH]c12`, the outcome was “inactive”. `OC[C@H]1O[C@@H]2O[C@H]3[C@H](O)[C@@H](O)[C@@H](O[C@H]4[C@H](O)[C@@H](O)[C@@H](O[C@H]5[C@H](O)[C@@H](O)[C@@H](O[C@H]6[C@H](O)[C@@H](O)[C@@H](O[C@H]7[C@H](O)[C@@H](O)[C@@H](O[C@H]1[C@H](O)[C@H]2O)O[C@@H]7CO)O[C@@H]6CO)O[C@@H]5CO)O[C@@H]4CO)O[C@@H]3CO` was tested, and the outcome was “inactive”. For `CC(C)CC(C)O` (stereo not drawn), the outcome was “inactive”. `CCCCN1C(=O)[C@@H]([C@H](O)C2CCCCC2)NC(=O)C12CCN(Cc1ccc(Oc3ccc(C(=O)O)cc3)cc1)CC2` was tested, and the AC50 was 2.25 µM (active). With `CC(C)c1nnc2ccc(-c3ocnc3-c3cc(F)ccc3F)cn12` the outcome was “inactive”. For `CNC(C)=O`, the outcome was “inactive”. In the case of `OCCNCCO`, the outcome is reported as “inactive”. `C=CN1CCCC1=O` was tested, and the outcome was “inactive”. `CCCCCCCCN(C)C` was tested, and the outcome was “inactive”. `c1ccc2ncccc2c1` was tested, and the outcome was “inactive”. `CCCCCCOC(=O)CC(CC(=O)OCCCCCC)(OC(=O)CCC)C(=O)OCCCCCC` was tested, and the outcome was “inactive”. With `CCc1cccc(CC)c1N` the outcome was “inactive”. `O=C1CN(N=Cc2ccc([N+](=O)[O-])o2)C(=O)N1` was tested, and the outcome was “inactive”. With `CCCC(CCC)C(=O)O` the outcome was “inactive”. In the case of `Cc1ncc([C@@H](CCCCCCc2ccc3c(n2)NCCC3)CC(=O)O)cn1`, the outcome is reported as “inactive”. In the case of `CCCCCCCCCCCCCCCCOS(=O)(=O)O`, the outcome is reported as “inactive”. For `CCN(CC)C(=S)SSC(=S)N(CC)CC`, the outcome was “inactive”.
